Screening results as filed in PubChem.
RXFP1 antagonist = RXFP1 (human) relaxin receptor antagonism. Q9HBX9. HEK293-RXFP1, relaxin-stimulated cAMP HTRF, 30 min; hits give low values. activity change, negative = inhibition, % at 57.5 µM. 0.59% of 350,000 active. AID 1259400;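 active = activity change of -60% or lower, but not beyond a set lower limit; inconclusive = change between -60% and -40%, or beyond the set limit; inactive = change above -40%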; also: % is scaled to controls: 0 for no effect and ±100 for the full control effect
TRPV1 agonist = human TRPV1 agonism | Q8NER1 | TRPV1-expressing cells, Fluo-8 calcium influx, agonist mode | activation, % at 8.33 µM | 0.19% of 320,000 active | AID 540275; in the data active = activation above about 80%; inconclusive = between about 30% and that limit; also: 0% is about no effect
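TRPV1-expressing cells were cultured overnight at 35.5C and loaded with Fluo-8 calcium dye for 40 to 90 min at room temperature. After a 10 s baseline, compound was added and calcium influx was read kinetically for 3 min (ex 480/em 520 nm).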
TRPV1 potentiator = human TRPV1 potentiation; Q8NER1; TRPV1-expressing cells, Fluo-8 calcium influx, capsaicin EC20 potentiation; potentiation, % at 8.33 µM; 0.02% of 320,000 active; AID 540277; in the data active = potentiation above about 80%; inconclusive = between about 30% and that limit; also: 0% is about no effect
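TRPV1-expressing cells were cultured overnight at 35.5C and loaded with Fluo-8 calcium dye for 40 to 90 min at room temperature. After a 10 s baseline, compound was added and calcium influx was read kinetically for 3 min (ex 480/em 520 nm).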
gsp ag = gsp mutant agonism; gsp mutant cells, cAMP HTRF, 30 min; Potency, µM (series often up to 76.9 µM), without a hit: at the highest dose activation (cAMP increase), usual class: activators; 0.13% of 340,000 active; AID 624287; active = well fitted activation curve with a large enough effect; inconclusive = small, poorly fitted or top-dose-only effect, or another doubt; inactive = no such curve, though single readings can be large or run the other way; cell line not stated here;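 also: phosphodiesterase inhibitor Ro 20-1724 added with compounds to block cAMP breakdown; potency is read from the fitted curve at half-maximal effect; nearly all actives have a fitted effect of over 60% in size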
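Cells in DMEM/10% FBS with G418 were pretreated with compounds in DMSO plus […] (300 uM stock) for 30 min at 37C. cAMP was measured by HTRF (cAMP-d2 plus anti-cAMP antibody-K) after 30 min at room temperature.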
RXFP1 ag = agonists of human relaxin receptor RXFP1. Q9HBX9. HEK293T-RXFP1 cAMP TR-FRET, 30 min; response scale: percent of porcine relaxin response, buffer zero. Potency, µM (doses to about 57.5 µM), for the others: at the top dose activation, actives largely listed as activators. 0.3% of 370,000 active. AID 2676; active = well fitted activation curve with a large enough effect; inconclusive = small, poorly fitted or top-dose-only effect; also: potency is read from the fitted curve at half-maximal effect; % is scaled to controls: 0 for no effect and ±100 for the full control effect; nearly all actives have a fitted effect of over 60% in size
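cAMP rise read by TR-FRET after 30 min, 37C compound exposure (up to 58 uM) in RXFP1-transfected HEK293 cells with Ro 20174 present. EC50 from Hill-equation fits, with 29 nM porcine relaxin as 100% and buffer as basal.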
gsp antag = antagonists of gsp mutant (McCune-Albright syndrome). gsp-mutant cells, cAMP HTRF, 30 min. Potency, µM (highest dose often 76.9 µM), without a hit: at the top dose activity change, negative = inhibition, usual class: inhibitors. 0.4% of 340,000 active. AID 624288; calls by dose curve; cell line not stated here;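 also: intracellular cAMP measured with PDE inhibitor Ro 20-1724 present during compound exposure; potency is read from the fitted curve at half-maximal effect; % is scaled to controls: 0 for no effect and ±100 for the full control effect; nearly all actives have a fitted effect of over 65% in size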
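Measurement of cellular cAMP by homogeneous time-resolved fluorescence following a 30 min compound exposure at 37C. The PDE inhibitor […] was present throughout; the assay buffer was DPBS with 0.05% BSA and 0.005% Tween 20.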
* marks the source's active call; other numbers are inactive results; [ ] = dose if it differs, or a comment. Sampled rows, rich in hits. Any-hit rate of the full collection: about 1.1%.

`COc1ccc(NC(=O)CN(C)C(=O)c2cc(S(=O)(=O)N3CCCCCC3)ccc2OC)cc1` gave RXFP1 antagonist -72.1*, TRPV1 agonist -4.3, TRPV1 potentiator 1.0, gsp ag 3.3%[15.4 µM], RXFP1 ag 0.3% and gsp antag -2.3%.
O=C1NN(c2ccc(F)c(Cl)c2)C(=O)/C1=C\c1cccc(OC(=O)c2cccs2)c1 was read as RXFP1 antagonist -85.7*, TRPV1 agonist -2.9, TRPV1 potentiator 1.0, gsp ag -11.0%, RXFP1 ag -0.4% and gsp antag -3.4%.
Cc1n(C)c2cc(Cl)ccc2[n+]1Cc1ccccc1 was read as RXFP1 antagonist 8.9, TRPV1 agonist 1.2, TRPV1 potentiator 11.5, gsp ag 7.8%[15.4 µM], RXFP1 ag 1.4% and gsp antag 5.4%.
`CN(C(=O)CSc1ncnc2ccccc12)C1CCS(=O)(=O)C1` (stereo not given) gave RXFP1 antagonist 5.1, TRPV1 agonist -0.1, TRPV1 potentiator -6.3, gsp ag 12.6µM*, RXFP1 ag 8.4% and gsp antag 8.4%.
O=C(OCc1cc(=O)n2cc(Br)ccc2n1)C1COc2ccccc2O1 (stereo not given) was read as RXFP1 antagonist -9.9, TRPV1 agonist 1.3, TRPV1 potentiator -7.1, gsp ag 10µM*, RXFP1 ag 9.2% and gsp antag -3.8%.
Screening COc1ccc([N+](=O)[O-])cc1N(CC(O)CN(C)C)S(=O)(=O)c1ccccc1 (stereo not given) returned TRPV1 agonist 0.5, TRPV1 potentiator -2.5, gsp ag -35.8%, RXFP1 ag 3.9% and gsp antag 17.0%.
`Cc1c(Cl)cccc1NC(=O)C1CC(=O)N(C2CCCC2)C1` (stereo not given) gave RXFP1 antagonist 1.1, gsp ag 2.3%[15.4 µM] and gsp antag 10.6%.
Screening Cc1cc(-n2c(C)cc(C(=O)COc3ccc(F)c(F)c3)c2C)no1 returned RXFP1 antagonist -2.8, TRPV1 agonist -0.3, TRPV1 potentiator -44.7, gsp ag 2.8%, RXFP1 ag 2.1% and gsp antag -12.3%.
COc1cc2c(C(=O)N3CCOCC3)c(CSc3ccccc3)n(C)c2cc1Br was read as RXFP1 antagonist -7.0, TRPV1 agonist inconclusive, TRPV1 potentiator 102.4*, gsp ag 27.0%, RXFP1 ag 1.0% and gsp antag -24.5%.
For Cc1cc(NC(=O)CSc2ncnc3c2cnn3-c2ccccc2)no1 the results were RXFP1 antagonist -10.3, TRPV1 agonist -2.4, TRPV1 potentiator -14.5, gsp ag -12.8%[15.4 µM], RXFP1 ag 14.5% and gsp antag 7.5%.
`COc1cccc(NC(=O)Nc2ccc(C(C)(C)C)cc2)c1` gave RXFP1 antagonist -19.7, TRPV1 agonist 82.2*, TRPV1 potentiator -2.9, gsp ag -9.5%[15.4 µM], RXFP1 ag 1.6% and gsp antag -4.1%.
For Cc1ccc(NC(=O)/C(=C\c2ccc([N+](=O)[O-])cc2)NC(=O)c2ccccc2)cc1 the results were RXFP1 antagonist -7.8, gsp ag -5.2%, RXFP1 ag -0.9% and gsp antag 0.4%.
For O=C(Cc1ccccc1)Nc1cccc(N2C(=O)C=CC2=O)c1 the results were RXFP1 antagonist -119.3*, TRPV1 agonist 10.8, TRPV1 potentiator -10.2, gsp ag 17.4%, RXFP1 ag 3.0% and gsp antag 8.6%.
Cc1ccc(CNC(=O)c2ccc(Cn3nc(C)cc3C)o2)cc1 was read as RXFP1 antagonist -117.2*, TRPV1 agonist 17.2, TRPV1 potentiator 1.4, gsp ag 10.6%, RXFP1 ag 4.5% and gsp antag -6.4%.
For CCn1c(C)nc2cc(C(=O)OC(C(F)(F)C(F)F)C(F)(F)C(F)F)ccc21 the results were RXFP1 antagonist -4.7, TRPV1 agonist 1.6, TRPV1 potentiator 13.6, gsp ag 10.8%, RXFP1 ag -0.2% and gsp antag 22.4µM*.
`CCNC(=S)NCc1ccc(Cl)cc1` gave RXFP1 antagonist 5.1, gsp ag -41.8% and gsp antag 13.8%.
